Shown are actives, neighbours in structure and some others; about 12% of the full set was active somewhere.
G9a block = qHTS Assay for Inhibitors of Histone Lysine Methyltransferase G9a. Histone-lysine N-methyltransferase EHMT2 (Homo sapiens), Q96KQ7. G9a H3K9 monomethylation, AlphaScreen, 2 h. Potency, µM (titrated, usually from 102 µM), for inactives: top-dose activity, negative = inhibition, hits mostly inhibitors. actives 8.8% (n = 350,000); also: % is scaled to controls: 0 for no effect and ±100 for the full control effect; nearly all actives have a fitted effect of over 75% in size
Target sequence (Q96KQ7 913-1193 limits assumed): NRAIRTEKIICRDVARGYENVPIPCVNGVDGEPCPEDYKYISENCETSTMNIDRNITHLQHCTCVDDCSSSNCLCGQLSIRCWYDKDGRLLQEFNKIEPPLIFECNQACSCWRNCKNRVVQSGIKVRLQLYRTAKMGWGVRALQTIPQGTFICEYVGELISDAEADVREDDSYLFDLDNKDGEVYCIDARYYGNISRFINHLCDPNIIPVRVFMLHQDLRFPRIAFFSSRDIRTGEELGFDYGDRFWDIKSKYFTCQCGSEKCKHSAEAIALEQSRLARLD
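Methyltransferase reactions run at room temperature for 2 h (20 nM enzyme, 500 nM biotin-H3K9 peptide, 20 uM SAM) after a 15 min compound preincubation; product detected by AlphaScreen beads and anti-H3K9me1 antibody.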
L3MBTL1 block = qHTS Assay for the Inhibitors of L3MBTL1; Potency, µM (highest dose often 57.1 µM), inactives show top-dose activity, negative = inhibition, most hits filed as inhibitors; actives 0.66% (n = 230,000); AlphaScreen L3MBTL1–H3K9me1 peptide binding; AID 485360, 2010; Lethal(3)malignant brain tumor-like protein 1 (Homo sapiens), Q9Y468; also: % is scaled to controls: 0 for no effect and ±100 for the full control effect; nearly all actives have a fitted effect of over 60% in size
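AlphaScreen assay: L3MBTL1 (50 nM final) was preincubated 30 min at room temperature with biotinylated H3(1-15)K9me1 peptide (75 nM final), then 30 min with library compounds; streptavidin donor and nickel chelate acceptor beads (10 ug/mL final) added, 30 min dark.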
HP1b binding inh = HTS for Inhibitors of HP1-beta Chromodomain Interactions with Methylated Histone Tails | actives 0.56% (n = 390,000) | AlphaScreen HP1-beta / biotin-H3K9me3 peptide binding | Potency, µM (series often up to 114 µM), without a hit: at the top dose activity change, negative = inhibition, hits mostly inhibitors; also: nearly all actives have a fitted effect of over 70% in size
Target sequence (P83916 whole entry, looked up): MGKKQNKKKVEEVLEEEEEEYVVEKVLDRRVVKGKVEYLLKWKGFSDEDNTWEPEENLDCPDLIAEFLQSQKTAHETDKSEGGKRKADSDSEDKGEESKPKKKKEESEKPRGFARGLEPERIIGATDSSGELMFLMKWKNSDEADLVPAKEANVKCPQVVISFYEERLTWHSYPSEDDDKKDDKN
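Compound inhibition of the preformed complex between 50 nM HP1-beta and 50 nM biotinylated H3K9me3 peptide was read by AlphaScreen. Buffer was PBS pH 7.4 with 0.01% Tween-20. Incubations ran 30 min at room temperature, with 10 ug/mL donor/acceptor beads.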
BAZ2B block = qHTS Assay for Inhibitors of BAZ2B. Bromodomain adjacent to zinc finger domain protein 2B (Homo sapiens), Q9UIF8. AlphaScreen BAZ2B-H3K14Ac peptide displacement. Potency, µM (series often up to 114 µM), inactives show top-dose activity change, negative = inhibition, hits mostly inhibitors. actives 4.4% (n = 360,000). AID 504333, 2011; also: % is scaled to controls: 0 for no effect and ±100 for the full control effect; nearly all actives have a fitted effect of over 60% in size
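In this displacement format the biotinylated H3(5-23) peptide acetylated at Lys14 serves as ligand at 50 nM, with BAZ2B at 50 nM in PBS pH 7.4 containing 0.01% Tween-20. Donor and acceptor beads are 10 ug/mL final.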
Sfp PPTase inh = qHTS Assay for Inhibitors of Bacillus subtilis Sfp phosphopantetheinyl transferase (PPTase); 4'-phosphopantetheinyl transferase ffp (Bacillus subtilis), Q9F4F7; Biochemical Sfp PPTase activity, qHTS; Potency, µM, without a hit: largest response in the series, negative = inhibition, actives largely listed as inhibitors; actives 3.5% (n = 310,000);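 also: the enzyme is Sfp with the accession as filed and its product quenches rhodamine fluorescence; 0% = enzyme reaction without inhibitor and -100% = no enzyme wells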
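Reaction rates are the 30-min fluorescence difference (ex 525, em 598 nm) in wells containing 15 nM Sfp, 5 uM rhodamine-CoA and 12.5 uM BHQ-2-YbbR at pH 7.6 with 10 mM MgCl2.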
JMJD2A Tudor inh = qHTS Assay for Inhibitors of JMJD2A-Tudor Domain; Lysine-specific demethylase 4A (Homo sapiens), O75164; AlphaScreen JMJD2A-Tudor / H3K4me3 peptide binding; Potency, µM (titrated, usually from 114 µM), for inactives: top-dose activity change, negative = inhibition, usual class: inhibitors; actives 4.4% (n = 390,000); also: % is scaled to controls: 0 for no effect and ±100 for the full control effect; nearly all actives have a fitted effect of over 50% in size
* hit, by the source's call; u = inconclusive; x = no result given; ! = not confirmed by another sample; [ ] = dose if it differs, or a comment. Calls follow the shape of the dose curve; as a rule, active = well fitted curve in the direction sought with a large enough effect; inconclusive = small, poorly fitted or top-dose-only effect, or another doubt; inactive = no such curve, though single readings can be large; an effect the other way counts as inactive or inconclusive. Potency is read from the fitted curve at half-maximal effect.

SMILES | G9a block | L3MBTL1 block | HP1b binding inh | BAZ2B block | Sfp PPTase inh | JMJD2A Tudor inh
O=C1CCCC2=C1C(c1ccccc1Cl)N=C(Nc1nc3ccccc3o1)N2 (centres undefined) | x | x | x | x | x | -22%
O=c1[nH][nH]c(-c2ccccc2O)c1C(C[N+](=O)[O-])c1ccc(Cl)cc1Cl (centres undefined) | -12%[59 µM] | -7% | 11% | u | 24% | -20%
Cc1ccc(C)c2[nH]c(=O)c(CN(CCN3CCOCC3)Cc3nnnn3CC3CCCO3)cc12 (centres undefined) | u | 0% | 33% | x | u | -6%
Cc1nn(CCC(=O)N2CCN(c3ccccc3)CC2)c(C)c1S(=O)(=O)N1CCCC1 | -20%[12.7 µM] | x | 11% | -37% | x | -8%
O=C(NNc1nc2ccc(Cl)cc2s1)c1cc(-c2cccs2)nc2ccccc12 | -9% | -25% | 49% | -34% | -4% | u
O=C(/C(=C/O)N=Nc1ccccc1)c1ccncc1 | -2%[59 µM] | x | -15% | u | 5% | u
COc1ccc([N+](=O)[O-])cc1/C=N/NC(=O)c1nonc1N | 5% | -1% | 19% | 0% | 12% | -20%
COc1ccc(OC)c(NC(=O)c2cn(C)c(=O)c3cc(OC)c(OC)cc23)c1 | 40µM* | 11% | 8% | -36% | 21% | -16%
Cc1ccc(C(=O)Nc2c(-c3ccccc3)nc3ccccn23)cc1 | u | x | 17% | -4% | x | -12%
CCOC(=O)C1CCN(C(=S)NC(=O)c2cccs2)CC1 | 40µM* | x | u | -22% | -7% | -35%
COc1ccc(NC(=O)CN2C(=O)COc3ccc(S(=O)(=O)NC4CCCC4)cc32)cc1OC | 2%[59 µM] | x | -2% | 0% | x | -17%
Cn1cccc1Cc1nnc(SCC(=O)Nc2ccccc2)n1-c1ccc(F)cc1 | 45µM* | -4% | 36% | u | -17% | u
CCC(=O)N1CCc2cc(S(=O)(=O)NCCC(=O)Nc3ccc(N(CC)CC)cc3C)ccc21 | 10µM* | x | -14% | x | x | u
Cc1ccc(N2C(=O)CS(=O)(=O)CC2=O)cc1 | 32µM* | 3% | 63% | -18% | 7% | -6%
Cc1cc(C)c2nc(NNC(=O)c3cc(-c4cccs4)nc4ccccc34)sc2c1 | 32µM* | u | 36% | u | -27% | u
O=C(CSc1nncs1)Nc1cc(S(=O)(=O)N2CCOCC2)ccc1N1CCCC1 | 35µM* | -6% | 26% | -6% | x | -4%
Cc1ccc(CNc2nc3ccccc3n3c(C)nnc23)cc1 | 1%[59 µM] | x | 15% | 1% | x | -15%
COc1ccccc1-c1nc(N)n[nH]1 | x | 3% | 50% | 1% | -5% | -3%
CCCCC/C=C\C/C=C\CCCCCCCC(N)=O | 16%[59 µM] | x | x | x | 7% | x
CC(SC(=S)N1CCOCC1)C(=O)O (centres undefined) | -1%[12.7 µM] | x | 15% | 25µM* | 5% | -21%
Cc1c(C(=O)NNC(=S)Nc2cccc(Cl)c2)nnn1-c1ccccc1 | 11µM* | u | -5% | 56µM* | -2% | u
O=C(Cc1ccc(S(=O)(=O)N2CCOCC2)s1)Nc1ccccc1N1CCOCC1 | 45µM* | x | 9% | x | 2% | -17%
CN(CC(=O)NC(=O)NCc1ccccc1)Cc1ccc(Cl)cc1 | 45µM* | 7% | 45% | -3% | -13% | 16%
O=C(Nc1ccccc1)N(CCN1CCOCC1)Cc1cccc(Cl)c1 | -3% | 8% | 14% | 3% | 13% | -16%
Cc1cc(C)cc(-n2nnn(C3C/C(=N/NC(N)=S)C4OCC3O4)c2=S)c1 (centres undefined) | 50µM* | x | -15% | -22% | 56µM* | u
SMILES | G9a block | L3MBTL1 block | HP1b binding inh | BAZ2B block | Sfp PPTase inh | JMJD2A Tudor inh
CCOC(=O)C1CCCN(S(=O)(=O)CCNC(=O)c2cccc(OC)c2)C1 (centres undefined) | 11µM* | -4% | 34% | -7% | x | -32%
O=C(Nc1ccc(-n2nncc2-c2ccco2)cc1)c1ccc(F)cc1 | 50µM* | -7% | u | u | 2% | u
Oc1ccc2ccccc2c1CN1CCN(c2ccccc2F)CC1 | 28µM* | 3% | 73% | 10% | 6% | -6%
O=C(Nc1ccc(-n2nncc2-c2ccccc2)cc1)c1ccccc1 | x | x | 14%[57 µM] | x | x | -2%[57.1 µM]
Cc1ccc2c(c1)c1c(c(=O)n(Cc3ccccc3)c(=O)n1Cc1cccc(F)c1)n2C | -7%[59 µM] | x | 25% | 1% | x | 6%
O=C(Nc1cccc(Br)c1)N1CCC(CN2CCCCC2)CC1 | -16%[59 µM] | x | 34% | 3% | x | -4%
CN1CCN(CC#CC(C)(O)C2CC3C=CC2C3)CC1 (centres undefined) | 22µM* | 5% | 22% | u | -2% | 50µM*
Cc1ccc(CN2CCSc3ccc(C(=O)NCC(C)c4ccccc4)cc32)cc1 (centres undefined) | 0%[59 µM] | x | 60% | -13% | x | -25%
CCOc1ccccc1CNC(=O)CCCn1c(=O)c2cccn2c2ccc(F)cc21 | -4%[59 µM] | x | 22% | 0% | x | -6%
N=c1sccn1CC(=O)N1N=C(c2ccc(Cl)cc2)CC1c1ccco1 (centres undefined) | -40% | x | -21% | 79µM* | -5% | -21%
COC(=O)c1c(C)sc(-c2c(-c3ccc4c(c3)OCCO4)[nH]c3[nH]c(=O)[nH]c(=O)c23)c1O | 14µM* | x | u | 35µM* | x | 50µM*
CC(=O)N(C)c1ccc(C=C2C=Cc3ccccc32)cc1 | x | x | u | x | x | 79µM*
O=C(NNc1ccccc1)C(=O)NNS(=O)(=O)c1ccc(CCCl)cc1 | 45µM* | -1% | 50% | u | 31% | -19%
S=c1[nH]nc(-c2ccccn2)n1/N=C/c1ccc(Br)s1 | 1.3µM* | 28µM* | 14% | 13µM* | 12% | 7.9µM*
O=c1c(O)c(-c2ccc(O)c(O)c2)oc2cc(O)ccc12 | x | x | 27% | x | 40µM*! | -7%

Source: PubChem
